Source: PubChem BioAssay (National Center for Advancing Translational Sciences (NCATS))
In the library only some 9% were active in any assay of this set; here they are far more common.
ALOX12 inh: blocks human arachidonate 12S-lipoxygenase; purified 12hLO, xylenol orange hydroperoxide absorbance; P18054; Potency, µM (titrated, usually from 108 µM), inactives show at the highest dose activity change, negative = inhibition, actives largely listed as inhibitors; actives 1.1% (n = 580,000); further: on the % scale 0 is the no-effect control and ±100 the full control effect
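Purified human 12hLO (150 nM final) in 25 mM Hepes, 0.01% Triton X-100, pH 7.0 was preincubated 15 min at room temperature with compound. Then 40 uM arachidonic acid was added, 30 min. Hydroperoxide was read by Fe-XO absorbance ratio 573/405 nm.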
G9a block: blocks human histone lysine methyltransferase G9a | G9a H3K9 monomethylation, AlphaScreen, 2 h | Potency, µM (titrated, usually from 102 µM), without a hit: at the highest dose activity, negative = inhibition, actives largely listed as inhibitors | Q96KQ7 | AID 504332 | actives 8.8% (n = 350,000); further: on the % scale 0 is the no-effect control and ±100 the full control effect; nearly all actives have a fitted effect of over 75% in size
Target sequence (Q96KQ7 913-1193 limits assumed): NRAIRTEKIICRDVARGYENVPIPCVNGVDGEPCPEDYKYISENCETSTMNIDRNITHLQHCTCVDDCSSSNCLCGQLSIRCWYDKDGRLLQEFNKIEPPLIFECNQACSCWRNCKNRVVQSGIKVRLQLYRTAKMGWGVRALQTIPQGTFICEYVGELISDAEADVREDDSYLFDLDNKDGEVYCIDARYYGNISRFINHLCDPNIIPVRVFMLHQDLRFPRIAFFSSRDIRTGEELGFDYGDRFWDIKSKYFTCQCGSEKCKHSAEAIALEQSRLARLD
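AlphaScreen detection with an anti-monomethyl H3K9 antibody quantified product after a 2 h room-temperature reaction containing 500 nM biotinylated H3K9 peptide, 20 µM SAM and 20 nM enzyme, which had been preincubated 15 min with compound.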
BAZ2B block: BAZ2B (human) inhibition | Q9UIF8 | AlphaScreen BAZ2B-H3K14Ac peptide displacement | Potency, µM (top dose mostly 114 µM), without a hit: at the top dose activity change, negative = inhibition, actives largely listed as inhibitors | actives 4.4% (n = 360,000); further: on the % scale 0 is the no-effect control and ±100 the full control effect; nearly all actives have a fitted effect of over 60% in size
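Multi-concentration screen (max 110 uM) measuring displacement of acetylated histone H3 peptide from BAZ2B by AlphaScreen, using 50 nM protein, 50 nM peptide and 10 ug/mL streptavidin donor plus Ni-chelate acceptor beads.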
JMJD2A Tudor inh: inhibitors of human JMJD2A Tudor domain. O75164. AlphaScreen JMJD2A-Tudor / H3K4me3 peptide binding. Potency, µM (titrated, usually from 114 µM), without a hit: at the highest dose activity change, negative = inhibition, usual class: inhibitors. actives 4.4% (n = 390,000). AID 504339; further: on the % scale 0 is the no-effect control and ±100 the full control effect; nearly all actives have a fitted effect of over 50% in size
HP1b chromo inh: HP1-beta chromodomain-methylated histone interaction inhibition | actives 0.56% (n = 390,000) | AlphaScreen HP1-beta / biotin-H3K9me3 peptide binding | P83916 | Potency, µM (top dose mostly 114 µM), for the others: at the top dose activity change, negative = inhibition, hits mostly inhibitors; further: nearly all actives have a fitted effect of over 70% in size
Target sequence (P83916 whole entry, looked up): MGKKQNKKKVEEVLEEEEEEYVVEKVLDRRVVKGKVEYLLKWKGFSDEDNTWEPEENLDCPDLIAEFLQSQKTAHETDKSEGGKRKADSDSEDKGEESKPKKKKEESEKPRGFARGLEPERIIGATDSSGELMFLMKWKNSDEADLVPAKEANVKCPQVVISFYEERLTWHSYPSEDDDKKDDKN
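HP1-beta protein (50 nM final) preincubated 30 min at room temperature with biotinylated H3(1-18)K9me3 peptide (50 nM) in PBS pH 7.4, 0.01% Tween-20, then compound added for 30 min. AlphaScreen streptavidin donor/nickel chelate acceptor beads (10 ug/mL final), 30 min dark, luminescence read.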
PLK1 PBD block: blocks phosphopeptide binding to human PLK1 polo-box domain; P53350; Plk1 PBD binding of FITC phosphopeptide, fluorescence polarization; actives 2.8% (n = 360,000); Potency, µM, for inactives: max response, negative = inhibition, most hits filed as inhibitors; further: series mostly up to about 57 µM; on the % scale 0 is the no-effect control and ±100 the full control effect; nearly all actives have a fitted effect of over 65% in size
* marks the source's active call; other numbers are inactive results; ? = inconclusive; nt = no result shown; [ ] = another dose, or the depositor's remark. The call rests on the fitted dose curve; in most records, active means well fitted curve in the direction sought with a large enough effect; inconclusive means small, poorly fitted or top-dose-only effect, or another doubt; inactive means no such curve, though single readings can be large; an effect the other way counts as inactive or inconclusive. Potency means the concentration at half of the fitted maximal effect.

SMILES	ALOX12 inh	G9a block	BAZ2B block	JMJD2A Tudor inh	HP1b chromo inh	PLK1 PBD block
O=C(O)c1[nH]c2ccccc2c1NS(=O)(=O)Cc1ccccc1	0%	?	-38%	?	6%	-4%
COc1ccc(C(C)=O)cc1CSc1nc2cc(C(=O)O)ccc2c(=O)n1Cc1ccccc1	-20%	?	50µM*	-31%	15%	?
CCn1c(C)nc2cc(C(=O)NNC(=S)Nc3ccc(F)cc3)ccc21	-28%	45µM*	0%	-6%	26%	-5%
CCN(CC)C(=O)CN(C)S(=O)(=O)c1cccc2cc(C)cnc12	0%	nt	nt	nt	nt	nt
Cc1cc(C(F)(F)F)nc(CCNCc2c(C(=O)N3CCCC3)nc3ccccn23)n1	-6%	17%[12.7 µM]	-38%	-3%	0%	-1%
C=CCn1cccc(C(=O)Nc2ccc(OC)cc2OC)c1=O	0%	19%	0%	?	-11%	27µM*
CCSC1=N/C(=C\c2ccc(Br)s2)C(=O)S1	-67%	nt	nt	nt	nt	nt
CCc1ccc(CNC(=O)C2CCN(C(=O)c3ncn4c3COC(c3ccccc3)C4)CC2)cc1 (stereo not drawn)	17%	nt	nt	nt	nt	nt
COc1ccc(-c2csc(NC3=NCCCCC3)n2)cc1	7%	-9%[59 µM]	-16%	-8%	32%	-2%
Cc1cccc(C)c1OCC(=O)N(Cc1ccccc1F)C1CCS(=O)(=O)C1 (stereo not drawn)	-11%	-36%[59 µM]	-2%	-9%	16%	nt
O=S1(=O)c2ccccc2N=NN1Cc1ccc(Cl)cc1	-48%	0.63µM*	?	79µM*	-18%	?
COc1ccc(C(=O)N/C(=C\c2cn(C)c3ccccc23)C(=O)N2CCN(C)CC2)cc1OC	?	nt	-14%	?	18%	27µM*
Cc1cc(C)n2cc(CSc3nc4ccccc4s3)nc2n1	-3%	?	-3%	-5%	36%	-16%
COc1ccnc(CN(C)C(=O)C2CCC(=O)N(Cc3cccc(C(F)(F)F)c3)C2)c1 (stereo not drawn)	1%	86%	8%	-13%	48%	0%
COc1ccc(N/C=C(\C#N)c2ccc(OCCCF)cc2)cc1	0%	-12%[12.7 µM]	?	?	-12%	0%
COC(=O)c1cc(NC(=O)c2cccc(C(F)(F)F)c2)c(=O)oc1C	1%	28µM*	-7%	-5%	44%	-5%
CCOc1ccc(S(=O)(=O)N2Cc3ccccc3CC2C(=O)O)cc1 (stereo not drawn)	10%	50µM*	?	3%[11.4 µM]	26%	?
O=C1CCCC(O)=C1N=Nc1c(Cl)cc(Cl)cc1Cl	-24%	8.9µM*	50µM*	?	10%	0%
O=C1N=c2ccc(Br)cc2=C1c1sc(=S)n(NS(=O)(=O)c2ccccc2)c1O	35µM*	16µM*	20µM*	50µM*	?	24µM*
O=C(O)c1nnn(-c2ccc(F)cc2F)c1-c1ccccc1	-7%	8%	-4%	-21%	-7%	-8%
CCOc1cc(/C=C2/C(=N)N3C(=NC2=O)SN=C3S(=O)(=O)CC)ccc1OC(=O)c1ccco1	?	40µM*	-34%	?	-14%[57 µM]	27µM*
Oc1ccccc1-c1csc(-c2ccccc2)n1	-28%	114%	76%	115%	162%	-18%
CCOC(=O)C1CCCN(c2c(NCCc3ccccc3)c(=O)c2=O)C1 (stereo not drawn)	5%	8%	2%	4%	13%	1%
S=C(Nc1ccc(Cl)cc1)Nc1cccc2cnccc12	?	45µM*	-38%	-21%	-19%	-9%
COc1ccc(-c2ccc3[nH]c4c(c3c2)CCN2C(=O)[C@@H]([C@H](C)O)[C@@H](N(C)C(=O)Nc3cc(Cl)cc(Cl)c3)C[C@@H]42)cc1	?	nt	nt	nt	nt	-5%
SMILES	ALOX12 inh	G9a block	BAZ2B block	JMJD2A Tudor inh	HP1b chromo inh	PLK1 PBD block
CCOC(=O)C1CCCN(C(=O)c2ccc3c(c2)OCO3)C1 (stereo not drawn)	0%	14%[59 µM]	-3%	1%[57.1 µM]	39%	-20%
CC(NS(=O)(=O)c1ccccc1F)C(=O)Nc1cccc(C(C)C)c1 (stereo not drawn)	-28%	nt	nt	nt	nt	nt
CC(C(=O)O)n1nnc2ccccc21 (stereo not drawn)	-3%	nt	6%	-12%	13%	-8%
CCn1c(SCC(=O)N2CCN(c3ccccc3F)CC2)nnc1-c1ccoc1C	?	?	-30%	50µM*	-26%	?
CCCCCCCN1N=C(C)C(C(=O)c2ccccc2)C1=O (stereo not drawn)	0%	?	?	50µM*	5%	-6%
COc1ccc(C(C(=O)NC2CCCCC2)N(Cc2ccco2)C(=O)c2ccccn2)c(OC)c1 (stereo not drawn)	?	10µM*	2%	-4%	21%	2%
CC(NC(=O)c1cc[n+]([O-])cc1)c1ccc(-c2ccccc2)cc1 (stereo not drawn)	6%	nt	nt	nt	nt	nt
CC(/C=C1\SC(=O)N(CC(=O)Nc2cccc(O)c2)C1=O)=C\c1ccccc1	-29%	-22%[59 µM]	-36%	-17%	-10%	-4%
NC(=O)c1ccc(SCC(=O)OCC(=O)N2CCCC2=O)c([N+](=O)[O-])c1	nt	50µM*	5%	-10%	14%	-18%
c1ccc(C2CSc3ccccc3N2)cc1 (stereo not drawn)	-3%	8.9µM*	?	?	-12%	-12%
COc1ccc(-n2c(Cc3cccn3C)nnc2SCC(=O)Nc2ccc(C)cc2C)cc1	498%	45µM*	?	?	-5%	27µM*
CCOc1cc2[nH]c(=S)n(CCCOC)c(=O)c2cc1OCC	7%	-8%[59 µM]	4%	-8%	25%	-3%
CNC(=S)NN=C(C)c1ccc(OC)cc1O	?	nt	nt	?	-11%	?
COC(=O)c1ccc(NC2=CC(=O)CC(C)(C)C2)cc1	0%	-36%[12.7 µM]	-25%	-20%[11.4 µM]	?	3.4µM*
Oc1ccc(/C=N/n2cnn(Cc3ccccc3Cl)c2=S)c(O)c1	?	3.2µM*	-29%	?	-31%	11µM*
CC(=O)N1CCN(C(=O)CSc2ncnc3sc(C)c(C)c23)CC1	5%	nt	nt	-17%	16%	30µM*
COC(=O)c1ccc(NC(=O)CSc2n[nH]c(-c3ccncc3)n2)cc1	0%	35µM*	0%	3%	46%	-1%
CN(CCCCCCN(C)Cc1ccccc1O)Cc1ccccc1O	?	nt	50µM*	20µM*	?	-3%
O=C(NCCCN1CCOCC1)C1CCN(S(=O)(=O)c2cccc(Cl)c2Cl)CC1	-17%	15%[0.501 µM]	13%	-7%	10%	2%
O=C(NCc1ccccc1)c1ccccc1C(=O)c1ncc[nH]1	0%	13µM*	?	-2%	29%	-10%
CNC(=O)C(=O)Nc1nc(C23CC4CC(CC(C4)C2)C3)cs1	0%	-5%	-10%	-31%	-7%	30µM*
CC(=O)C1=C(O)C(=O)N(c2ccc(Br)cn2)C1c1ccccc1[N+](=O)[O-] (stereo not drawn)	?	40µM*	-30%	-22%	41%	?
Cc1nc2ccccn2c1-c1csc(Nc2ccc(C(=O)O)cc2)n1	-8%	?	?	-32%	43%	-9%
COc1cc(S(=O)(=O)N2CCN(Cc3ccccc3)CC2)ccc1Br	0%	45µM*	4%	-11%	18%	-6%
